Compounds without any hit were thinned out: in the full panel of roughly 83,000, 20% have a hit.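 For each line, cells grew in 96-well plates with the test compound present at a single concentration for 48 hours.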 Unmarked numbers belong to inactive results. Active and inactive are the calls of the source. Rule for the calls: active = growth percent below 10; inactive = the rest.
Columns and labels:
Assay in all cases: NCI-60 one-dose screen, 48 h (100 = growth as untreated, 0 = no growth, -100 = all killed)
Conditions in all cases: 10 µM unless noted
SR leukemia = system: SR leukemia
RPMI-8226 leukemia = system: RPMI-8226 leukemia
OVCAR-8 ovarian = system: OVCAR-8 ovarian
OVCAR-5 ovarian = system: OVCAR-5 ovarian
OVCAR-4 ovarian = system: OVCAR-4 ovarian
SK-OV-3 ovarian = system: SK-OV-3 ovarian
IGROV1 ovarian = system: IGROV1 ovarian
OVCAR-3 ovarian = system: OVCAR-3 ovarian
HS 578T breast = system: HS 578T breast
NCI/ADR-RES ovarian = system: NCI/ADR-RES ovarian
T-47D breast = system: T-47D breast
BT-549 breast = system: BT-549 breast
MDA-MB-435 melanoma = system: MDA-MB-435 melanoma
SW-620 colon = system: SW-620 colon
MCF7 breast = system: MCF7 breast
HCT-116 colon = system: HCT-116 colon
HCC-2998 colon = system: HCC-2998 colon
KM12 colon = system: KM12 colon

SMILES | growth (SR leukemia) | growth (RPMI-8226 leukemia) | growth (OVCAR-8 ovarian) | growth (OVCAR-5 ovarian) | growth (OVCAR-4 ovarian) | growth (SK-OV-3 ovarian) | growth (IGROV1 ovarian) | growth (OVCAR-3 ovarian) | growth (HS 578T breast) | growth (NCI/ADR-RES ovarian) | growth (T-47D breast) | growth (BT-549 breast) | growth (MDA-MB-435 melanoma) | growth (SW-620 colon) | growth (MCF7 breast) | growth (HCT-116 colon) | growth (HCC-2998 colon) | growth (KM12 colon)
CCCn1cnc2c(c1=N)C(c1ccc(OC)cc1)c1sc3c(C)cccc3c1O2 (stereo not given) | 27% | -3.63% (active) | 23.9% | 32.4% | 75.3% | 49% | 18.4% | 7.94% (active) | 10.5% | 7.35% (active) | 40.6% | 12.2% | -33.4% (active) | 25.7% | 20.4% | 6.27% (active) | 15% | 11.7%
CC(C)(C)n1cc(-c2ccnc(NCCCNS(=O)(=O)c3cccc(F)c3)n2)c(-c2ccc(Cl)c(O)c2)n1 | 94.1% | 76% | 118% | 109% | 101% | 105% | 103% | 109% | 101% | 101% | 75.1% | 95.6% | 101% | 116% | 97.9% | 88.6% | 114% | 92.9%
CC(=O)N1C(=S)NC(=O)C1CC(C)C (stereo not given) | 101% | 99% | 103% | 100% | 99.5% | 101% | 104% | 118% | 110% | 105% | 100% | 115% | 103% | 102% | 97.7% | 106% | 108% | 101%
CC(C)(C)c1ccc(C(=O)Nc2sc3c(c2C(N)=O)CCC(O)C3)cc1 (stereo not given) | 25.8% | 16.3% | 43.4% | 66.5% | 68.5% | 70.1% | 44.9% | 55.3% | 82.9% | 49.9% | 28.8% | 58.5% | 32.2% | 7.55% (active) | 5.17% (active) | 26.3% | 37.4% | 11.7%
NC(N)=Nc1ccc(Oc2cccc(Nc3ccc(Cl)cc3)c2)cn1 | -57.8% (active) | -41.8% (active) | 29.4% | 48.3% | 20.2% | 53.2% | 14.4% | -14.3% (active) | 34.1% | 56.5% | 26.1% | 65.7% | 14.3% | -71.8% (active) | -76.7% (active) | -73.4% (active) | -89.1% (active) | -92.6% (active)
